An excerpt weighted towards active compounds, which were near 19% of everything screened.
HepG2 viability: counter-screen for TGF-b inhibitors: cytotoxicity in HepG2 cells. Potency, µM (top dose mostly 46.1 µM), usual class: cytotoxic. 0.76% of 410,000 active. HepG2 CAGA-GFP viability, ATP luminescence, 18 h
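CellTiter-Glo luminescence gave cytotoxicity after 18 hours at 37 degrees C. The cells were HepG2 CAGA-GFP in 1% FBS DMEM, stimulated with 500 pg/mL TGF-beta after compound addition. %Activity was normalised to no-cell wells (complete cell-killing) and DMSO (no toxicity), and curves were fitted and classified.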
ASM inhibitor: inhibitors of human secretory acid sphingomyelinase. AID 504937. Potency, µM (top dose mostly 57.5 µM), hits mostly inhibitors. P17405. placental ASM, HMU-PC fluorogenic substrate, 60 min. 0.006% of 340,000 active
Target sequence (P17405 47-631 limits assumed): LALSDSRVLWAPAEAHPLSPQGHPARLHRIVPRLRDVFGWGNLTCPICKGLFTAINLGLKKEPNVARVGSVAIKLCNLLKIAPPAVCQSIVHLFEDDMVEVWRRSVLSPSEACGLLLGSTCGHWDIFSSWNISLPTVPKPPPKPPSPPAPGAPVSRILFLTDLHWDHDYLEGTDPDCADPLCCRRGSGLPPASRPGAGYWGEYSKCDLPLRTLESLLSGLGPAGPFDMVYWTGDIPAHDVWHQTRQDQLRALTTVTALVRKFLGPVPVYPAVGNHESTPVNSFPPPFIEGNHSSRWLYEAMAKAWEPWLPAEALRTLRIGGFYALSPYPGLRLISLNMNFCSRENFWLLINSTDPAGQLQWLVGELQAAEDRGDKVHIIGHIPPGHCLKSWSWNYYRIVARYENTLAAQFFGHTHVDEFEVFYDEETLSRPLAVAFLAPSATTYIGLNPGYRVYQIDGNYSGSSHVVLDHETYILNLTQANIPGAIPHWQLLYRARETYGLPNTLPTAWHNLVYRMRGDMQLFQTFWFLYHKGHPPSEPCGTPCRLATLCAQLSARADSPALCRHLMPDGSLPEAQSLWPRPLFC
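Human placenta-derived ASM preincubated with compound 10 min at room temperature, then reacted with 9 uM (final) fluorogenic HMU-PC substrate for 60 min at 37 C. Stop solution raises pH to 10; fluorescence read at Ex 386/Em 447 nm.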
TDP1 cell CPT: DT40-hTDP1 cell growth loss with CPT; chicken DT40 Tdp1-/-;hTDP1 cells + 20 nM CPT, ATP luminescence, 48 h; Potency, µM (doses to about 46.2 µM), usual class: inhibitors; 12% of 420,000 active; AID 686979; further: nearly all actives have a fitted effect of over 55% in size
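Chicken DT40 Tdp1-/- cells stably complemented with human TDP1 were seeded at 400 cells/well in medium containing 20 nM camptothecin, exposed to pin-transferred compounds, and grown at 37 °C for at least 48 hr. Viability was read as ATP luminescence.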
DT40 TDP1 no CPT: qHTS for Inhibitors of human tyrosyl-DNA phosphodiesterase 1 (TDP1): qHTS in cells in absence of CPT; DT40 Tdp1-/- hTDP1 cells, no CPT, ATP luminescence, 48 h; Potency, µM (titrated, usually from 46.2 µM), actives largely listed as inhibitors; 15% of 420,000 active; further: nearly all actives have a fitted effect of over 55% in size
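Stably hTDP1-transfected Tdp1-null chicken DT40 cells were treated with library compounds minus camptothecin and grown for at least 48 hr at 37 °C, after which cellular ATP was quantified by luminescence.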
IL1B secr inh: inhibitors of inflammasome signaling (IL-1 beta secretion); THP-1 LPS/ATP IL-1B secretion, AlphaLISA, 16 h; hits give low values; activity change, % at 57.5 µM; 4.7% of 360,000 active; AID 743279; in the data active means activity change below about -50%; inconclusive means mostly about -30% to -49%
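Secreted IL-1B measured by AlphaLISA bead assay after 16 h compound exposure of THP-1 cells; compounds (final up to 57.5 uM) added 1 h before LPS (250 ng/mL) and ATP (1.25 mM) stimulation; lower signal means less secretion.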
TGFb inhibitor: inhibitors of TGF-b signaling. HepG2 CAGA-GFP TGF-b/SMAD3 reporter, GFP fluorescence, 18 h; TGF-beta stimulated, 500 pg/mL final. 1.2% of 410,000 active. AID 588855. Potency, µM (top dose mostly 46.1 µM), actives largely listed as inhibitors; further: nearly all actives have a fitted effect of over 65% in size
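HEPG2 CAGA-GFP, 1000 cells/well; 2 h settle, 37 C; cpd via pin tool; TGF-b 500 pg/mL final; 18 h, 37 C; GFP imaging ex488/em500-530; %Activity normalised to -TGF-b and +DMSO controls; CRC fit, curve class.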
Numbers stand for hits; . = inactive; ? = inconclusive; / = not tested or not shown; [ ] = another dose, or the depositor's remark. Unless noted, the call rests on the fitted dose curve; in most records, active means well fitted curve in the direction sought with a large enough effect; inconclusive means small, poorly fitted or top-dose-only effect, or another doubt; inactive means no such curve, though single readings can be large; an effect the other way counts as inactive or inconclusive.

SMILES	HepG2 viability	ASM inhibitor	TDP1 cell CPT	DT40 TDP1 no CPT	IL1B secr inh	TGFb inhibitor
CC(=O)c1ccccc1OCCCOc1cccc2cccnc12	.	.	23µM	23µM	.	?
CC1CCC(NC(=O)CCS(=O)(=O)c2ccc3c(c2)NC(=O)C(C)S3)CC1 (stereo unspecified)	.	.	?	.	.	.
Cc1cccc(COCC(CC(C)C)N2CCN(C(=O)c3ccc(C(F)(F)F)cc3)CCC2=O)c1 (stereo unspecified)	.	.	23µM	?	-54	?
COc1cc(/C=C2\SC(=O)N(Cc3ccc(Cl)cc3)C2=O)cc([N+](=O)[O-])c1O	.	.	?	23µM	.	.
C=CCCC(=O)Nc1ccc(Br)cn1	.	.	?	18.4µM	.	.
Cc1ccc(NC2=C(Cl)C(=O)c3ccccc3C2=O)cc1	.	.	8.2µM	13µM	.	?
C=C(CN(C)C)C(=O)c1cc(C)ccc1C	.	.	0.58µM	1µM	-101	2.5µM
COc1ccc(C2=C(Nc3ccc(C)cc3C)c3ccccc3C2=O)cc1	.	/	13µM	?	/	.
Cc1ccc(Cn2cnc3c(cnn3C(C)(C)C)c2=O)cc1	.	.	25.9µM	13µM	.	.
Cc1cccc(N2C(N)=NC(N)=NC23CCCCC3)c1	.	.	16µM	12µM	.	.
COc1ccc(CCNC(=O)CSCC(=O)Nc2cc(S(C)(=O)=O)ccc2Cl)cc1	.	.	.	9.2µM	.	.
CC(C)[C@H](NC(=O)c1c(F)cccc1F)C(=O)OCC(=O)NC(=O)NC1CCCC1	.	.	.	.	.	.
C=C(C)CN1C(=O)C2(OCCO2)c2ccccc21	.	.	.	.	.	.
Cc1onc(-c2ccccc2Cl)c1C(=O)Nc1ccccc1C(N)=O	.	.	?	?	.	.
NS(=O)(=O)c1ccc(CNS(=O)(=O)c2cc(C(=O)O)ccc2Cl)cc1	.	.	.	.	.	.
COc1ccc(CC(=O)N2CCc3cc(OC)c(OC)cc3C2COc2ccc(OC)cc2)cc1 (stereo unspecified)	.	/	?	16µM	/	.
O=C(NCC1CCCO1)c1ccc2c(c1)N(Cc1ccc(F)cc1)CCS2 (stereo unspecified)	.	.	?	?	.	.
FC(F)(F)Oc1ccccc1C(c1nnnn1C1CCCC1)N1CCN(C/C=C/c2ccccc2)CC1 (stereo unspecified)	.	/	?	16.4µM	.	?
COc1cc(C(=O)Nc2ccc(NC(=O)c3ccc(Br)cc3)cc2)cc(OC)c1OC	.	/	.	.	/	.
Cn1ccc2c(-c3ccc4c(c3)OCCO4)cc3c(c21)C1CCC3O1 (stereo unspecified)	.	/	.	.	.	.
COC(=O)[C@@H]1C2CC3c4[nH]c5cc(OC)ccc5c4CCN3CC2C[C@H](OC(=O)c2cc(OC)c(OC)c(OC)c2)C1OC (stereo partly specified)	/	/	23µM	?	/	/
Cc1cc2oc(=O)cc(-c3ccccc3)c2c(C)c1-c1ccc(C(F)(F)F)cc1	.	.	?	?	.	.
CCOc1ccc(C(=O)c2cn(CC(=O)Nc3ccc4c(c3)OCO4)c3ccc(OC)cc3c2=O)cc1	.	/	?	?	/	.
Fc1ccc(N2CCN(c3nc(CN4CCOCC4)nc4scc(-c5ccccc5)c34)CC2)cc1	.	.	23µM	15µM	.	?
CN(C(=O)COC(=O)c1ccc(=O)n(Cc2ccccc2)n1)c1ccccc1	.	.	14.6µM	18.4µM	.	?
SMILES	HepG2 viability	ASM inhibitor	TDP1 cell CPT	DT40 TDP1 no CPT	IL1B secr inh	TGFb inhibitor
CC(C)(C)N=C1NN=C(c2ccc(Cl)cc2)CS1	.	.	?	18µM	.	?
COc1ccc(C(=O)N/N=C/c2cc3ccccc3[nH]c2=O)cc1	.	.	.	.	.	.
O=C(N/N=C\c1ccc([N+](=O)[O-])s1)C1COc2ccccc2O1 (stereo unspecified)	.	.	2.91µM	5.8µM	-52.8	.
COc1cc(CNc2ccc3[nH]c(=O)[nH]c3c2)cc(Br)c1OCc1ccccc1F	.	.	10µM	21µM	-60	.
COc1ccc(S(=O)(=O)N(CC(=O)NCCSc2ccccc2)c2ccc(C)cc2)cc1	.	/	18µM	13µM	/	.
O=C(c1ccc2[nH]ccc2c1)N1CCOc2ccc(CN3CCN(c4ccccn4)CC3)cc2C1	/	/	.[9.04 µM]	?	/	/
CCN(CC)S(=O)(=O)c1ccc(C(=O)NC2CC(=O)N(c3ccc4c(c3)OCCO4)C2)cc1 (stereo unspecified)	.	/	.	?	/	.
COc1ccc(NC(=O)CSc2nc3ccccc3nc2N2CCOCC2)cc1	.	.	.	.	.	.
CCOc1ccccc1NC(=O)CSc1nnnn1C1CCCC1	.	.	.	?	.	.
O=C(Nc1ccc(Br)cc1)C1CCN(C(=O)c2ccc(F)cc2)CC1	.	.	?	?	-73	?
Cc1ccc(S(=O)(=O)c2c(C(=O)c3ccccc3)cnc3cc4c(cc23)OCCO4)cc1	.	.	?	21µM	-61	.
O=C(Nc1cccc(S(=O)(=O)N2CCCCCC2)c1)c1ccc(=O)[nH]c1	.	.	?	18µM	.	?
O=C(NC1(C(F)(F)F)C(=O)Nc2c1c(=O)[nH]c(=O)n2-c1ccccc1)c1cccnc1 (stereo unspecified)	.	.	.	.	.	.
COc1ccc(-n2ncc(C(=O)Nc3ccc(C)cc3Cl)c2C2CCN(C(=O)OC(C)(C)C)CC2)cc1	.	/	16.4µM	16.4µM	/	.
C=CCn1c(SCC(=O)Nc2c(C)n(C)n(-c3ccccc3)c2=O)nnc1-c1cccnc1	.	.	.	.	.	.
CC(NC(=O)c1ccc2ccccc2n1)c1ccccc1 (stereo unspecified)	.	.	?	?	.	.
Cc1cc(C(=O)CCC(=O)Nc2ccc(C(N)=O)cc2)c(C)s1	.	/	.	.	?	.
Cc1ccccc1Cn1c(C)c(C(=O)NCC(C)C)sc1=O	.	/	?	?	.	.
COc1ccc(-n2c3c(c(=O)[nH]c2=O)C(NS(=O)(=O)c2ccc(Cl)cc2)(C(F)(F)F)C(=O)N3)cc1 (stereo unspecified)	.	.	.	.	.	.
CCOCCCNCc1cn(-c2ccc(F)cc2F)nc1-c1ccccc1C	.	.	15µM	16µM	-77	.
Cc1cc(=O)oc2cc(OCC3CC(c4ccccc4)=NO3)ccc12 (stereo unspecified)	.	.	16.4µM	18.4µM	.	.
COc1ccc(-c2oc3c(c2C#CCCCCO)C(OCCO)CC3)cc1 (stereo unspecified)	/	/	?	?	.	/

Assay outcomes (PubChem)
